Common to all, as to settings: mRNA level, 48 h; actives raise or lower the signal
Read-out in assay [1]: Cytochrome P450 3A7 (Homo sapiens) (UniProt P24462)
The experiment in a line: LTEA_HepaRG_CYP3A7: Life Technologies and Expression Analysis (LTEA) Assay for CYP3A7 using HepaRG (AID 2283492). In outline: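 Human HepaRG liver cells, 48 h post-plating, switched to serum-free induction medium and exposed in duplicate for 48 h. Dosing: 100 uM top, half-log dilutions, 8 points, 0.5% DMSO vehicle. Read-out: CYP3A7 mRNA, gain or loss fitted against DMSO baseline.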

Read-out in the next assay: CYP3A5 (gene 1577)
The experiment in a line: LTEA_HepaRG_CYP3A5: Life Technologies and Expression Analysis (LTEA) Assay for CYP3A5 using HepaRG (AID 2283493). In outline:
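mRNA induction or loss of CYP3A5 assessed in HepaRG after 48 h dosing, 100 uM top concentration, duplicate wells; TaqMan qRT-PCR with ACTB, GAPDH, POLR2A normalization; 0.5% DMSO as negative control.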

Read-out in assay [2]: Fatty Acid-Binding Protein 1 (FABP1), FABP1 (gene 2168)
In words: LTEA_HepaRG_FABP1: Life Technologies and Expression Analysis (LTEA) Assay for Fatty Acid-Binding Protein 1 (FABP1) using HepaRG (AID 2283494). In outline:
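Differentiated human HepaRG cells exposed 48 h in serum-free induction medium to eight half-log concentrations up to 100 uM (0.5% DMSO), duplicate. FABP1 mRNA by qRT-PCR, normalised to ACTB, GAPDH, POLR2A; bidirectional fitting against DMSO.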

Read-out in assay [3]: Cytochrome P450 4A22 (Homo sapiens) (UniProt Q5TCH4)
The experiment in a line: LTEA_HepaRG_CYP4A22: Life Technologies and Expression Analysis (LTEA) Assay for Cytochrome P450 4A22 (CYP4A22) using HepaRG (AID 2283495). In short, it runs like this: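 Readout is CYP4A22 transcript induction or loss, quantified by qRT-PCR and normalized to ACTB, GAPDH and POLR2A. Human HepaRG cells receive test chemicals for 48 h at eight half-log concentrations from 100 uM in 0.5% DMSO.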

Read-out in assay [4]: Cytochrome P450 7A1 (Homo sapiens) (UniProt P22680)
The experiment in a line: LTEA_HepaRG_CYP7A1: Life Technologies and Expression Analysis (LTEA) Assay for Cytochrome P450 7A1 (CYP7A1) using HepaRG (AID 2283496). In short, it runs like this: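 Gene expression endpoint in human HepaRG liver cells treated for 48 h with test chemicals (up to 100 uM, 0.5% DMSO). Values come from bidirectional concentration-response fitting versus DMSO.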

Read-out in assay [5]: Glutamate-cysteine ligase catalytic (GCLC), GCLC (gene 2729)
In words: LTEA_HepaRG_GCLC: Life Technologies and Expression Analysis (LTEA) Assay for Glutamate-cysteine ligase catalytic (GCLC) using HepaRG (AID 2283498). In short, it runs like this:
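Differentiated HepaRG cells exposed 48 h in serum-free induction medium, eight-point half-log series topping at 100 uM in 0.5% DMSO, duplicates. GCLC mRNA by qRT-PCR normalized to ACTB, GAPDH and POLR2A, fitted bidirectionally versus DMSO.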

Read-out in assay [6]: growth arrest and DNA damage 45 (GADD45G), GADD45G (gene 10912)
In words: LTEA_HepaRG_GADD45G: Life Technologies and Expression Analysis (LTEA) Assay for growth arrest and DNA damage 45 (GADD45G) using HepaRG (AID 2283499). In short, it runs like this:
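Gain or loss of GADD45G mRNA, quantified by TaqMan qRT-PCR against three housekeeping genes, is fitted in both directions relative to 0.5% DMSO. Human HepaRG cultures receive test chemical for 48 h at up to 100 uM.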

Read-out in assay [7]: Glutamate-cysteine ligase regulatory (GCLM), GCLM (gene 2730)
In words: LTEA_HepaRG_GCLM: Life Technologies and Expression Analysis (LTEA) Assay for Glutamate-cysteine ligase regulatory (GCLM) using HepaRG (AID 2283500). In short, it runs like this:
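Human liver HepaRG cultures receive test chemicals for 48 hours at up to 100 uM in 0.5% DMSO. GCLM expression is measured by qRT-PCR and analysed for increases or decreases against vehicle.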

Read-out in assay [8]: Glutathione S-transferase M3 (GSTM3), GSTM3 (gene 2947)
The experiment in a line: LTEA_HepaRG_GSTM3: Life Technologies and Expression Analysis (LTEA) Assay for Glutathione S-transferase M3 (GSTM3) using HepaRG (AID 2283501). In outline:
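HepaRG, plated 48 h, then serum-free induction medium; test chemical 48 h, duplicate; 100 uM top, half-log x8, 0.5% DMSO. Read-out: GSTM3 mRNA (TaqMan qRT-PCR, Fluidigm array). Bidirectional fit vs DMSO.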

Read-out in assay [9]: Heat shock 70 kDa protein 1 (HSPA1A), gene 3303
In words: LTEA_HepaRG_HSPA1A: Life Technologies and Expression Analysis (LTEA) Assay for Heat shock 70 kDa protein 1 (HSPA1A) using HepaRG (AID 2283502). In outline: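 HSPA1A induction in human HepaRG liver cells is measured after 48 h of chemical treatment (100 uM maximum, 0.5% DMSO vehicle). Expression comes from qRT-PCR normalized to endogenous controls.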

Read-out in assay [10]: Hypoxia-inducible factor 1-alpha (Homo sapiens) (UniProt Q16665)
The experiment in a line: LTEA_HepaRG_HIF1A: Life Technologies and Expression Analysis (LTEA) Assay for Hypoxia-inducible factor 1 (HIF1A) Trancription factor using HepaRG (AID 2283503).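 Also: HIF1A transcript by TaqMan qRT-PCR normalized to ACTB GAPDH and POLR2A.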 In outline:
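HepaRG, 48 h exposure, 8-pt half-log series from 100 uM, 0.5% DMSO vehicle, duplicates. Readout: HIF1A transcript by qRT-PCR (Fluidigm array), housekeeping-normalised. Bidirectional curve fit vs DMSO baseline.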

Read-out in assay [11]: 3-Hydroxy-3-Methylglutaryl-CoA Synthase 2 (HMGCS2), HMGCS2 (gene 3158)
In words: LTEA_HepaRG_HMGCS2: Life Technologies and Expression Analysis (LTEA) Assay for 3-Hydroxy-3-Methylglutaryl-CoA Synthase 2 (HMGCS2) using HepaRG (AID 2283504). In outline: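 HepaRG, plated 48 h then switched to serum-free induction media; cmpd 8-pt, max 100 uM, 1/2-log, 0.5% DMSO, n=2, 48 h. HMGCS2 mRNA by Fluidigm TaqMan qRT-PCR, ACTB/GAPDH/POLR2A norm; bidirectional fit vs DMSO.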

Read-out in the next assay: HGF (gene 3082)
In words: LTEA_HepaRG_HGF: Life Technologies and Expression Analysis (LTEA) Assay for Hepatocyte Growth Facto (HGF) using HepaRG (AID 2283505). In short, it runs like this: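 Read-out is HGF transcript level by qRT-PCR, normalized to three housekeeping genes, fitted bidirectionally against 0.5% DMSO vehicle. Human HepaRG cells received test chemicals for 48 h at up to 100 uM.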

Read-out in assay [12]: Insulin Like Growth Factor 1 (IGF1), IGF1 (gene 3479)
The experiment in a line: LTEA_HepaRG_IGF1: Life Technologies and Expression Analysis (LTEA) Assay for Insulin Like Growth Factor 1 (IGF1) using HepaRG (AID 2283506). In outline:
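Using human HepaRG liver cells, IGF1 transcript induction or suppression is measured 48 h after dosing across eight concentrations capped at 100 uM. Values derive from bidirectional concentration-response fitting with DMSO as baseline.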

Read-out in assay [13]: Intercellular Adhesion Molecule 1 (ICAM1), ICAM1 (gene 3383)
In words: LTEA_HepaRG_ICAM1: Life Technologies and Expression Analysis (LTEA) Assay for Intercellular Adhesion Molecule 1 (ICAM1) using HepaRG (AID 2283507). In outline:
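Readout is qRT-PCR mRNA level, normalized to three housekeeping genes and fitted bidirectionally against 0.5% DMSO vehicle. Human HepaRG cultures received compound for 48 h, top concentration 100 uM with half-log dilutions.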

Read-out in assay [14]: Insulin-like growth factor-binding protein 1 (IGFBP1), IGFBP1 (gene 3484)
In words: LTEA_HepaRG_IGFBP1: Life Technologies and Expression Analysis (LTEA) Assay for Insulin-like growth factor-binding protein 1 (IGFBP1) using HepaRG (AID 2283508). In outline: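 Thawed HepaRG cells are plated for 48 h, switched to serum-free induction medium, then dosed in duplicate for another 48 h (100 uM top, half-log steps). Lysates in RLT go to qRT-PCR, and gain or loss of signal is fitted relative to vehicle.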

Read-out in assay [15]: Interleukin 6 (IL6), IL6 (gene 3569)
The experiment in a line: LTEA_HepaRG_IL6: Life Technologies and Expression Analysis (LTEA) Assay for Interleukin 6 (IL6) using HepaRG (AID 2283509). In short, it runs like this: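 HepaRG cells exposed in duplicate for 48 h to eight half-log concentrations, top 100 uM, in 0.5% DMSO serum-free induction medium. mRNA measured by qRT-PCR, normalized to ACTB, GAPDH and POLR2A. Bidirectional fit versus DMSO.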

Read-out in assay [16]: Interleukin 6 Receptor (IL6R), IL6R (gene 3570)
In words: LTEA_HepaRG_IL6R: Life Technologies and Expression Analysis (LTEA) Assay for Interleukin 6 Receptor (IL6R) using HepaRG (AID 2283510). In short, it runs like this:
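Concentration-response in human liver HepaRG cells: eight concentrations from 100 uM downward by half-logs, 48 h exposure, 0.5% DMSO vehicle. IL6R mRNA change measured by qRT-PCR and fitted in both directions relative to vehicle.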

Read-out in assay [17]: Potassium channel subfamily K member 1 (KCNK1), KCNK1 (gene 3775)
In words: LTEA_HepaRG_KCNK1: Life Technologies and Expression Analysis (LTEA) Assay for Potassium channel subfamily K member 1 (KCNK1) using HepaRG (AID 2283511). In outline:
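Differentiated HepaRG cells, 48 h exposure in serum-free induction medium with 0.5% DMSO; 8 concentrations, half-log from 100 uM, duplicate. KCNK1 mRNA by qRT-PCR, normalized to ACTB, GAPDH, POLR2A; bidirectional fit vs DMSO.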

SMILES strings stand for the structures. The source made the active and inactive calls. The calls were made as follows: active = hit-call score of the fitted dose curve at least 0.9, where 1 is the maximum; inactive = score below 0.9.

These results are taken from PubChem BioAssay (EPA / NIEHS).

What is called AC50 is the concentration at which the activity in the assay is half-maximal.

Sequence of Hypoxia-inducible factor 1-alpha (Homo sapiens) (Q16665 whole entry, looked up): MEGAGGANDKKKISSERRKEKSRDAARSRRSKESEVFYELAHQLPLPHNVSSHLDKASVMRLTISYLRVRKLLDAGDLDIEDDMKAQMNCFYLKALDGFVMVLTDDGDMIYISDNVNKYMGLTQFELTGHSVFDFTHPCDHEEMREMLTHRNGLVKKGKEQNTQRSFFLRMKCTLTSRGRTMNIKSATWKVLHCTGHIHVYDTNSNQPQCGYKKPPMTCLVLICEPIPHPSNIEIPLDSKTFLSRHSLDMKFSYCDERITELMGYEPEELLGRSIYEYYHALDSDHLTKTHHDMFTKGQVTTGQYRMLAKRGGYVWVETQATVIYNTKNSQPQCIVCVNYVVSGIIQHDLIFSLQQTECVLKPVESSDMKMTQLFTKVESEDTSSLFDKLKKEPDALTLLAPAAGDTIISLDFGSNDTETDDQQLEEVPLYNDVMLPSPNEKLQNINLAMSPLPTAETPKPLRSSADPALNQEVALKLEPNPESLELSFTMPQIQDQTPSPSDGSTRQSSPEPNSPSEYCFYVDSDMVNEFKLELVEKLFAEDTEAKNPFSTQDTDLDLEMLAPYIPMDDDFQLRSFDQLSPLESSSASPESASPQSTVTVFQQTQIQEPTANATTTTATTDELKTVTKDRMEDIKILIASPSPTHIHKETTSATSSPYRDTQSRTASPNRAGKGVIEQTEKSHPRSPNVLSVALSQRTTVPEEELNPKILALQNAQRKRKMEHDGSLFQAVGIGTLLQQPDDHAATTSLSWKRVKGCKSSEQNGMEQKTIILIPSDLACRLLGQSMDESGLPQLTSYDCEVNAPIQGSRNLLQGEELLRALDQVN
Sequence of Cytochrome P450 3A7 (Homo sapiens) (P24462 whole entry, looked up): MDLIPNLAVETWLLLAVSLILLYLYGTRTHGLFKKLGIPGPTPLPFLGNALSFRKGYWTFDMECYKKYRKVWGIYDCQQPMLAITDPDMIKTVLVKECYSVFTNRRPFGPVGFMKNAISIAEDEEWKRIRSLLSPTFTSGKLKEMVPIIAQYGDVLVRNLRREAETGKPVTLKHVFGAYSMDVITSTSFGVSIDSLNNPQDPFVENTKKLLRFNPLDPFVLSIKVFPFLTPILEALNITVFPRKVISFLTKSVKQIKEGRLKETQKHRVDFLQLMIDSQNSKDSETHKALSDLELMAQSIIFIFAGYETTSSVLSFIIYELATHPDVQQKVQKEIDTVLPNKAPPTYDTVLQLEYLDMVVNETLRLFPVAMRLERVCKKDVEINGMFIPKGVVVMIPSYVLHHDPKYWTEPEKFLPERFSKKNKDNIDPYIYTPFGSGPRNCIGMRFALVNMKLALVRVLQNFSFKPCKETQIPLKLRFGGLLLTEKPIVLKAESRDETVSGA

For the compound `CCC(C)Nc1c([N+](=O)[O-])cc(C(C)(C)C)cc1[N+](=O)[O-]` (configuration not stated), the call (in assay [1]; with CYP3A5 (gene 1577); in assay [5]; in assay [6]; in [7]; in assay [8]) was inactive. The outcome (in [9]; in assay [10]; with HGF (gene 3082); in assay [13]; in [14]; in [15]) was inactive. The call in assay [16] and in assay [17] was inactive. Besides, the AC50 in assay [2] is 50 µM (active); in [3], 38.7 µM (active); in assay [4], 34.4 µM (active); in assay [11] it was 50 µM (active); in assay [12] it was 48 µM (active).
With `CC1(C)C(C=C(Cl)Cl)C1C(=O)OC(C#N)c1ccc(F)c(Oc2ccccc2)c1` (configuration not stated), the compound was called inactive (in assay [1]; with CYP3A5 (gene 1577); in [2]; in assay [3]; in assay [4]; in assay [5]). In addition, the call in assay [6], in [7], in assay [8], in assay [9], in [10] and in assay [11] was inactive. The compound was classed as inactive (with HGF (gene 3082); in [12]; in assay [13]; in assay [14]; in assay [15]; in assay [16]). For the same compound, the result in assay [17] was inactive.
For the compound `O=[N+]([O-])c1c(Cl)c(Cl)c(Cl)c(Cl)c1Cl`, the call (in assay [1]; in the assay with CYP3A5 (gene 1577); in [3]; in assay [4]; in assay [5]; in assay [6]) was inactive. Besides, the result (in assay [7]; in [8]; in assay [9]; in assay [10]; in [11]; with HGF (gene 3082)) was inactive. The result in [13], in assay [14], in assay [16] and in [17] was inactive. Moreover, the half-maximal activity concentration (AC50) in assay [2] was 50 µM (active); in [12], 50 µM (active); in [15], 9.92 µM (active).
